According to PubChem BioAssay (Tox21):
Inconclusive results are not listed. Calls of active or inactive are those of the source. Calls follow the shape of the dose curve; as a rule, active = well fitted activation curve with a large enough effect in the signal ratio in the repeat runs, with a control signal flat (not every such curve was filed as active); inconclusive = weak or mixed curves; inactive = flat fitted curve, though single readings scatter; the % refers to the signal ratio.

Assay: qHTS assay for small molecule activators of the heat shock response signaling pathway (AID 743210)
Conditions: HeLa HSE-bla reporter, beta-lactamase ratio, 5 h; series mostly up to 62.6 µM; activation: at the top concentration
Description: U.S. Tox21 Program National Center for Advancing Translational Sciences [NCATS] NIH Chemical Genomics Center [NCGC] U.S. Environmental Protection Agency [EPA] National Institutes of Environmental Health Sciences [NIEHS] National Toxicology Program [NTP] U.S. Food and Drug Administration [FDA] Tox21 Assay Overview: Various chemicals, environmental and physiological stress conditions may lead to the activation of heat shock response/ unfolded protein response (HSR/UPR). There are three heat shock transcription factors (HSFs) (HSF-1, -2, and -4) mediating transcriptional regulation of the human HSR. To identify the compounds that activate HSR signaling, HSE-bla HeLa cell line (Invitrogen, Carlsbad, CA, USA) containing a beta-lactamase reporter gene under the control of the heat shock response elements was used to screen the Tox21 10K compound library.
Tox21 Assay Protocol Summary: The CellSensor HSE-bla HeLa cells (Invitrogen, Carlsbad, CA, USA) were dispensed at 1500 cells/6uL/well into 1536-well black wall/clear bottom plates using a Multidrop combi (Thermo Fisher Scientific, Waltham, MA) dispenser. After the assay plates were incubated at 37 C and 5% CO2 overnight, 23 nL of compounds dissolved in DMSO, positive controls or DMSO only was transferred to the assay plate by a Pintool station (Kalypsys, San Diego, CA). The plates were incubated at 37 C for 5 h. After 1 uL of LiveBLAzerTM B/G FRET substrate was added using a Flying Reagent Dispenser (Beckman Coulter, Indianapolis, IN, USA), the plates were incubated at room temperature for 2.5 h, and fluorescence intensity was measured by an Envision plate reader (PerkinElmer, Shelton, CT).
% is scaled to controls: 0 for no effect and ±100 for the full control effect.

SMILES | activation
COc1c(N2CCNC(C)C2)c(F)cc2c(=O)c(C(=O)O)cn(C3CC3)c12 (stereo not given) | 0.175% (inactive)
CCOc1ccccc1OCC | -1.11% (inactive)
Cc1ccc(-c2ccccc2C#N)cc1 | -0.175% (inactive)
CO[Si](C)(OC)c1ccccc1 | -1.04% (inactive)
CCNS(=O)(=O)c1ccc(C)cc1 | -0.903% [at 81.1 µM] (inactive)
CCCc1nn(C)c2c(=O)[nH]c(-c3cc(S(=O)(=O)N4CCN(C)CC4)ccc3OCC)nc12 | -0.827% (inactive)
CCOc1c(N2CCOCC2)cnn(C)c1=O | -0.525% (inactive)
CN1CCC(=C2c3ccccc3CCc3cccnc32)CC1 | 1.35% (inactive)
C=CCCCCCCCCC(=O)OCC | -0.0286% (inactive)
NC(=O)N[C@@H](CCC(=O)O)C(=O)O | -0.3% (inactive)
c1ccc(Cc2ccccc2)cc1 | -0.692% (inactive)
C[N+]1(C)[C@@H]2CC(OC(=O)[C@H](CO)c3ccccc3)C[C@H]1[C@@H]1O[C@@H]12 (stereo not given in full) | -0.15% (inactive)
CCCc1ncc(C[n+]2ccccc2C)c(N)n1 | 0.625% (inactive)
CC(C)CC(C)(N)C#N (stereo not given) | -0.107% [at 81.1 µM] (inactive)
CC1=CC(=O)[C@H]2C[C@@H]1C2(C)C | -0.399% (inactive)
O=C(CO)[C@@H](O)[C@H](O)[C@H](O)CO | 0.361% [at 81.1 µM] (inactive)
O=[N+]([O-])c1cncn1CCN1CCOCC1 | -1.81% (inactive)
CC(COc1ccccc1)NN (stereo not given) | -0.354% (inactive)
Clc1cc(Cl)cc(Cl)c1 | 1.12% (inactive)
Cc1cccc(C)c1NC(=O)CC12CCCN1CCC2 | -0.075% (inactive)

SMILES | activation
CN(C)CCCCCCN(C)C | -1.12% [at 81.1 µM] (inactive)
CCOc1ccc2nc(S(N)(=O)=O)sc2c1 | -0.672% (inactive)
CCCOC(=O)CC | 0.234% (inactive)
O=CN(CCO)CCO | 1.82% (inactive)
COc1cc(-c2ccc(=O)[nH]n2)ccc1OC(F)F | 0.25% (inactive)
Nc1ccn([C@@H]2O[C@H](CO)[C@@H](O)C2(F)F)c(=O)n1 | 0.227% (inactive)
CC(C)[C@H]1CC[C@@H](C)CC1=O | -1.46% (inactive)
O=C(O)CNC(=O)c1ccccc1 | 0.308% (inactive)
CCCCCCCCCC[N+](C)(C)[O-] | 0.424% (inactive)
CC(=O)Oc1cccc(C)c1 | 0.477% (inactive)
OCCCCCO | 0% [at 81.1 µM] (inactive)
CC(=O)O[C@@]12CO[C@@H]1C[C@H](O)[C@@]1(C)C(=O)[C@H](O)C3=C(C)[C@@H](OC(=O)[C@H](O)[C@@H](NC(=O)OC(C)(C)C)c4ccccc4)C[C@@](O)([C@@H](OC(=O)c4ccccc4)[C@H]21)C3(C)C | 0.75% (inactive)
COC(=O)Nc1ccc(Cl)c(Cl)c1 | -0.111% (inactive)
CC(C)(CCC(=O)O)C(=O)O | -0.471% [at 81.1 µM] (inactive)
CC(C)(C)C(=O)c1ccccc1 | -0.518% (inactive)
CCCCCC(C)N (stereo not given) | -0.132% (inactive)
CC(=O)N[C@H]1[C@H]([C@H](O)[C@H](O)CO)OC(C(=O)O)=C[C@@H]1N=C(N)N | -0.125% (inactive)
CCCO[Si](OCCC)(OCCC)OCCC | -0.743% (inactive)
CN(C)C(=O)Oc1cccc([N+](C)(C)C)c1 | 1.71% (inactive)
c1ccc2sc(SN3CCOCC3)nc2c1 | 0.179% (inactive)
